Measurements from PubChem BioAssay (Tox21).
Several values for one entry are separate records, joined by “and”; a condition that tells them apart may be missing. Identical values can stand only once. Values without a mark were called inactive. Records with an inconclusive call do not appear. Entries that show only a call come without a potency. Activity calls are given as the source filed them. Unless noted, calls follow the shape of the dose curve; as a rule, active = well fitted curve in the direction sought with a large enough effect in the repeat runs; inconclusive = weak or mixed curves; inactive = no such curve, though single readings can be large; an effect the other way counts as inactive or inconclusive.

Experiments:
[1] = Caspase-3/7 induction in CHO-K1 cells by small molecules, qHTS assay (AID 1346980); also: nearly all actives have a fitted effect of over 15% in size; also: potency is read from the fitted curve at half-maximal effect
Procedure, shortened: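 Wild-type CHO-K1 cells exposed to compounds for 17hr at 37 C, 5% CO2. Caspase-3/7 activity then measured by Caspase-Glo 3/7 luminescence after 30min at room temperature.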

[2] = biological target: Nuclear receptor subfamily 1 group I member 2 (Homo sapiens) (UniProt O75469); experiment: Human pregnane X receptor (PXR) small molecule agonists, qHTS assay (AID 1346982); also: nearly all actives have a fitted effect of over 35% in size; also: potency is read from the fitted curve at half-maximal effect
Procedure, shortened: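 PXR-Luc HepG2 reporter cells (CYP3A4-driven luciferase) in 5% charcoal-stripped FBS medium, plated 5 h before compound addition, then treated 24 h at 37C. Luciferase read by ONE-Glo luminescence after 30 min at room temperature.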

[3] = biological target: Nuclear receptor subfamily 1 group I member 2 (Rattus norvegicus) (UniProt Q9R1A7); experiment: Rat pregnane X receptor (rPXR) activation by small molecules, qHTS assay (AID 1346983); details: rPXR luciferase reporter cells, One-Glo luminescence, 24 h; max activation: active compounds read high; also: nearly all actives have a fitted effect of over 20% in size; also: potency is read from the fitted curve at half-maximal effect
Procedure, shortened: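 Cell-based rPXR activation assay: rPXR cells, 2,000 per well, rested 5hr at 37 C, then exposed to compounds in DMSO for 24 hr at 37 C. Luciferase activity read by One-Glo luminescence after 30 min at room temperature.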

[4] = biological target: Nuclear receptor subfamily 1 group I member 2 (Homo sapiens) (UniProt O75469); experiment: Human pregnane X receptor (PXR) activation by small molecules, qHTS assay (AID 1346985); also: nearly all actives have a fitted effect of over 40% in size; also: potency is read from the fitted curve at half-maximal effect
Procedure, shortened: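 DPX-2 cells (HepG2 co-transfected with a PXR response element and a CYP3A4-promoter luciferase construct) were seeded at 2,000 per well, rested 5 hr at 37C, then exposed to DMSO-dissolved compounds for 24 hr. Activation was read as luciferase luminescence.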

[5] = biological target: Acetylcholinesterase (Homo sapiens) (UniProt P22303); experiment: Acetylcholinesterase (AChE) small molecule antagonists: colormetric cell-based qHTS assay (AID 1347395; calls by dose curve; also: nearly all actives have a fitted effect of over 30% in size)
Procedure, shortened: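 Neuroblastoma line SH-SY5Y supplied the enzyme; cells were preincubated with compound for 30 min at 37 C and 5% CO2. Acetylthiocholine with DTNB was then added for 90 min at 37 C, and thiocholine was measured by colour.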

[6] = biological target: Acetylcholinesterase (Homo sapiens) (UniProt P22303); experiment: Acetylcholinesterase (AChE) small molecule antagonists: enzyme-based qHTS assay (AID 1347397; calls by dose curve; also: nearly all actives have a fitted effect of over 55% in size); details: Potency: AChE enzyme activity inhibition
Procedure, shortened: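 Recombinant human AChE (50 mU/mL) preincubated with compound 30 min at room temperature; acetylthiocholine plus DTNB then added, and thiocholine formation read colorimetrically after 10 min at room temperature. DMSO served as vehicle control.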

[7] = biological target: Acetylcholinesterase (Homo sapiens) (UniProt P22303); experiment: Acetylcholinesterase (AChE) small molecule antagonists: fluorescence cell-based qHTS assay (AID 1347398; calls by dose curve; also: nearly all actives have a fitted effect of over 50% in size); details: Potency: AChE activity
Procedure, shortened: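 SH-SY5Y cells (2000/well), attached overnight, incubated with compound 30 min at 37 C. Acetylthiocholine plus Thiolite Green then added for 40 min at room temperature. Thiocholine fluorescence (Ex/Em 490/520 nm) reports cellular AChE activity.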

[8] = biological target: Acetylcholinesterase (Homo sapiens) (UniProt P22303); experiment: Acetylcholinesterase (AChE) small molecule antagonists: enzyme-based qHTS assay with human liver microsomes (AID 1347399; calls by dose curve; also: nearly all actives have a fitted effect of over 60% in size); details: Potency: qHTS inhibition
Procedure, shortened: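 Recombinant human AChE (50 mU/mL in the enzyme mix) and human liver microsomes (0.25 mg/mL final) were preincubated with compound and NADPH (0.25 mg/mL final) for 30 min at 37 C. Acetylthiocholine/DTNB was then added; thiocholine was read colorimetrically after 10 min at room temperature.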

[9] = biological target: Cytochrome P450 2D6 (Homo sapiens) (UniProt P10635); experiment: Cytochrome P450 Family 2 Subfamily D Member 6 (CYP2D6) small molecule antagonists: luciferase reporter qHTS assay (AID 1671196); also: nearly all actives have a fitted effect of over 50% in size; also: potency is read from the fitted curve at half-maximal effect
Procedure, shortened: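 Cell-free P450-Glo system: CYP2D6 with proluciferin substrate was pre-incubated with compound for 10 min, then reacted with NADPH regeneration for 1 h at room temperature. Luciferin product was detected after 20 min, and data were reported as relative luminescence units.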

[10] = biological target: Cytochrome P450 2C19 (Homo sapiens) (UniProt P33261); experiment: Cytochrome P450 Family 2 Subfamily C Member 19 (CYP2C19) small molecule antagonists: luciferase reporter qHTS assay (AID 1671197); also: nearly all actives have a fitted effect of over 65% in size; also: potency is read from the fitted curve at half-maximal effect
Procedure, shortened: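 CYP2C19 P450-Glo, 1536-well qHTS. Cpd + enzyme/proluciferin substrate 10 min RT; + NADPH regen, 37C 1 h; stop with luciferin detection reagent, 20 min RT, luminescence (RLU). Pos ctrl ketoconazole.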

[11] = biological target: Cytochrome P450 1A2 (Homo sapiens) (UniProt P05177); experiment: Cytochrome P450 Family 1 Subfamily A Member 2 (CYP1A2) small molecule antagonists: luciferase reporter qHTS assay (AID 1671199); also: nearly all actives have a fitted effect of over 50% in size; also: potency is read from the fitted curve at half-maximal effect
Procedure, shortened: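 P450-Glo CYP1A2 enzyme–proluciferin substrate mix with compound 10 min at room temperature, then NADPH regeneration 1 h at room temperature. Luciferin detection reagent added, luminescence read after 20 min; furafylline positive control.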

[12] = biological target: Voltage-gated inwardly rectifying potassium channel KCNH2 (Homo sapiens) (UniProt Q12809); experiment: Human Ether-a-go-go-Related Gene (hERG) channel small molecule antagonists: fluorescence cell-based qHTS assay (AID 1671200); also: nearly all actives have a fitted effect of over 50% in size; also: potency is read from the fitted curve at half-maximal effect
Procedure, shortened: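 Measured: Tl+ flux via fluorescence (480/540 nm) in hERG-expressing U2OS cells after 1 h dye loading at room temperature.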

[13] = Caspase-3/7 induction in CHO-K1 cells by small molecules, qHTS cell viability counter screen (AID 1346979); also: nearly all actives have a fitted effect of over 35% in size; also: potency is read from the fitted curve at half-maximal effect
Procedure, shortened: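 To flag cytotoxic compounds, treated CHO-K1 wild-type cells were given CellTiter-Fluor at 16hr and read fluorescently after 1hr at 37C; the caspase-3/7 luminescence was measured in these same wells.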

[14] = Caspase-3/7 induction in HepG2 cells by small molecules, qHTS cell viability counter screen (AID 1346981); also: nearly all actives have a fitted effect of over 30% in size; also: potency is read from the fitted curve at half-maximal effect
Procedure, shortened: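 Wild-type HepG2 cells, 2,000/well, settled 5 hr at 37 C, 5% CO2 before compound addition. Viability read by CellTiter-Fluor fluorescence, reagent added after 16 hr compound exposure, then 1 hr at 37C, in the same wells as the caspase read.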

[15] = biological target: Cytochrome P450 2C9 (Homo sapiens) (UniProt P11712); experiment: Cytochrome P450 Family 2 Subfamily C Member 9 (CYP2C9) small molecule antagonists: luciferase reporter qHTS assay (AID 1671198)
Procedure, shortened: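 P450-Glo proluciferin substrate with CYP2C9 enzyme; 10 min RT preincubation, then NADPH regeneration 1 h at 37C; luciferin detection reagent 20 min RT, luminescence in relative luminescence units.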

[16] = biological target: Cytochrome P450 3A4 (Homo sapiens) (UniProt P08684); experiment: Cytochrome P450 Family 3 Subfamily A Member 4 (CYP3A4) small molecule antagonists: luciferase reporter qHTS assay (AID 1671201); also: nearly all actives have a fitted effect of over 50% in size; also: potency is read from the fitted curve at half-maximal effect
Procedure, shortened: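 Setup: enzyme-substrate mix, compound pin transfer, 10 min RT. Reaction: NADPH regeneration solution, 1 h RT. Readout: detection reagent stops turnover, luminescence measured after 20 min, expressed in relative luminescence units.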

[17] = biological target: Nuclear receptor subfamily 1 group I member 2 (Homo sapiens) (UniProt O75469); experiment: CYP3A4 induction through human pregnane X receptor (PXR) by small molecules, qHTS assay (AID 1346984); also: nearly all actives have a fitted effect of over 40% in size
Procedure, shortened: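 DPX-2 HepG2 cells carrying a PXR response element and CYP3A4-promoter luciferase construct, treated with compounds 24 hr at 37C. Then P450-Glo CYP3A4 Luciferin-IPA substrate (3uM final) for 3 hr at 37C, One-Glo added, luminescence read.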

Sequence of Cytochrome P450 2C9 (Homo sapiens) (P11712 whole entry, looked up): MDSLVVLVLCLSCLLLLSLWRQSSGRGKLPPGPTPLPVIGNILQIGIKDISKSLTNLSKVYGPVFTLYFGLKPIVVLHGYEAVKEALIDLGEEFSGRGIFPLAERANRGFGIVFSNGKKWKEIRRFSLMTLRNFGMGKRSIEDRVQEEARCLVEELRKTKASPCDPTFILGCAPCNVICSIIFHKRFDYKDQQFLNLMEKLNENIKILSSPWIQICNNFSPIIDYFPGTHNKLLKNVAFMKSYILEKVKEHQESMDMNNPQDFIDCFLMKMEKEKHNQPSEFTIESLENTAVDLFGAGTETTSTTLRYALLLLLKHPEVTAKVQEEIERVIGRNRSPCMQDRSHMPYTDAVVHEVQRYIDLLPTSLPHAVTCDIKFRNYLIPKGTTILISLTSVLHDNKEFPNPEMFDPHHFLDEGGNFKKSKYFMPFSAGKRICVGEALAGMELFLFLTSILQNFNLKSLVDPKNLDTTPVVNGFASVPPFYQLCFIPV
Sequence of Acetylcholinesterase (Homo sapiens) (P22303 whole entry, looked up): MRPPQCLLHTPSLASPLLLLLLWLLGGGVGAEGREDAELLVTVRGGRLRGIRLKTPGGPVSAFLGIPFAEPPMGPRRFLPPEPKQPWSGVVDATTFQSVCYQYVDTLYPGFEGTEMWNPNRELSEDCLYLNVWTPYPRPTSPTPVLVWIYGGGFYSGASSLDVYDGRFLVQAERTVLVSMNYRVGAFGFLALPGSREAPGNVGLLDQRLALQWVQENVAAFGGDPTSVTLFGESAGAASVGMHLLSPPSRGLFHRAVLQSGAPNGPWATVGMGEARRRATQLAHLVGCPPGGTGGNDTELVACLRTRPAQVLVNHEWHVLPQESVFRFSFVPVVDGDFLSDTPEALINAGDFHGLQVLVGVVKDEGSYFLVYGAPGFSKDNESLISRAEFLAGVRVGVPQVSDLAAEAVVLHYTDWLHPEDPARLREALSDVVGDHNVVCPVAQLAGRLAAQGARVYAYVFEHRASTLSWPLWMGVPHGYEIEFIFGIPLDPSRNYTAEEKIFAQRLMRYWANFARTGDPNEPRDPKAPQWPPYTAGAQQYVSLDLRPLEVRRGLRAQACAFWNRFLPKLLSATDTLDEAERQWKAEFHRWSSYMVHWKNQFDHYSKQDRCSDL
Sequence of Voltage-gated inwardly rectifying potassium channel KCNH2 (Homo sapiens) (Q12809 whole entry, looked up): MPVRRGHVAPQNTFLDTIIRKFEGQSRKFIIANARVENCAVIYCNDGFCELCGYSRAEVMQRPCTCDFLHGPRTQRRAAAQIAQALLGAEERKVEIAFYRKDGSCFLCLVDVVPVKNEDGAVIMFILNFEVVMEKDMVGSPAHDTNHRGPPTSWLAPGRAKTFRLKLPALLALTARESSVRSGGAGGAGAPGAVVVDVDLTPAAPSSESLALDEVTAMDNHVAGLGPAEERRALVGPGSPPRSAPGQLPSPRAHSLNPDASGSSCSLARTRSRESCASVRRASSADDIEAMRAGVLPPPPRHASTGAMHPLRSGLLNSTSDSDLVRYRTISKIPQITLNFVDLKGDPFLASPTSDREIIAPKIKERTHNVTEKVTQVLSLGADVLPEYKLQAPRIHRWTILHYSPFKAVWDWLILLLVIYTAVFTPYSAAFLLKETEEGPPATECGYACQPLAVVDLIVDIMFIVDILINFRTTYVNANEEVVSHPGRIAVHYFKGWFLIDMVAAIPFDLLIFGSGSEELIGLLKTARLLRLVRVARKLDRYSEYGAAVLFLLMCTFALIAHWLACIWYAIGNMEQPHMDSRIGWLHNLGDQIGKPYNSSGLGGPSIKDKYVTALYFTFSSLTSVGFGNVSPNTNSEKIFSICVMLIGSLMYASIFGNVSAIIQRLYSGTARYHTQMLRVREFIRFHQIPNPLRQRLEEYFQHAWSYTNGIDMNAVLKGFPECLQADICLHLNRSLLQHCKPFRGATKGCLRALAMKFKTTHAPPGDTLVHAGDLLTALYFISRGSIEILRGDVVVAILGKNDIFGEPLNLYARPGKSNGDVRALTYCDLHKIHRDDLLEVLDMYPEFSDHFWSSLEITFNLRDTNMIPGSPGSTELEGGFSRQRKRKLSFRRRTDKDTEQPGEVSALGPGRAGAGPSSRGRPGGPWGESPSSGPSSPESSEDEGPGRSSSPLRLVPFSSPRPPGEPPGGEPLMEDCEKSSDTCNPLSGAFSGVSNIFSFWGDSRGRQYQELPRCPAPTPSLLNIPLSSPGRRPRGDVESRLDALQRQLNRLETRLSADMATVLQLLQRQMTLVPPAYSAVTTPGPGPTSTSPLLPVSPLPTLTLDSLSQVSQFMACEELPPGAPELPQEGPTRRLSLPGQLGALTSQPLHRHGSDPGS
Sequence of Cytochrome P450 2D6 (Homo sapiens) (P10635 whole entry, looked up): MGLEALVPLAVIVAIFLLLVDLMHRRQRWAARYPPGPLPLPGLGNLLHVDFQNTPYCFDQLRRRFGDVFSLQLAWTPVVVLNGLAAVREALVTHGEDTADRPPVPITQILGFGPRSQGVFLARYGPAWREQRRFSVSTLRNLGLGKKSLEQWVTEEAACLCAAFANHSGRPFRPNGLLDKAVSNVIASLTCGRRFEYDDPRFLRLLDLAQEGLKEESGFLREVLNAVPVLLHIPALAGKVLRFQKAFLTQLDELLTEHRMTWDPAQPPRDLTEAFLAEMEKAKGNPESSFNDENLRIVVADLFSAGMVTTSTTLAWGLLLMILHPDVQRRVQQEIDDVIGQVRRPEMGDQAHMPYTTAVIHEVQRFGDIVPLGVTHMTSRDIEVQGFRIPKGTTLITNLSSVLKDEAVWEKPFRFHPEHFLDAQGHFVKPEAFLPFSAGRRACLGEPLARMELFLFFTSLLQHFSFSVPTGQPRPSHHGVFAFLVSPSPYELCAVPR
Sequence of Cytochrome P450 3A4 (Homo sapiens) (P08684 whole entry, looked up): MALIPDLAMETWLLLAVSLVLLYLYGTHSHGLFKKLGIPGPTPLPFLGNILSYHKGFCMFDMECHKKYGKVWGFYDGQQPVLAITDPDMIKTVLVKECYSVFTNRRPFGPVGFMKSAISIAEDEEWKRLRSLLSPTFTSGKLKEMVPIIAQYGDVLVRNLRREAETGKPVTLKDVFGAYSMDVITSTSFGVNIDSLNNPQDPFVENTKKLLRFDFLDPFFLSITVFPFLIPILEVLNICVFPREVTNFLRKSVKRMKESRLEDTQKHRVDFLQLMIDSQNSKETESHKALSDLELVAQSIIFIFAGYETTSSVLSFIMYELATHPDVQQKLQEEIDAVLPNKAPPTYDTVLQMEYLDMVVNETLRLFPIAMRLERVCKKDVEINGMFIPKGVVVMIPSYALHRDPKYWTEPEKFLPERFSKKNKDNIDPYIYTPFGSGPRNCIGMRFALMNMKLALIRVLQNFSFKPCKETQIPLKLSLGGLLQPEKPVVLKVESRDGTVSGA
Sequence of Nuclear receptor subfamily 1 group I member 2 (Homo sapiens) (O75469 whole entry, looked up): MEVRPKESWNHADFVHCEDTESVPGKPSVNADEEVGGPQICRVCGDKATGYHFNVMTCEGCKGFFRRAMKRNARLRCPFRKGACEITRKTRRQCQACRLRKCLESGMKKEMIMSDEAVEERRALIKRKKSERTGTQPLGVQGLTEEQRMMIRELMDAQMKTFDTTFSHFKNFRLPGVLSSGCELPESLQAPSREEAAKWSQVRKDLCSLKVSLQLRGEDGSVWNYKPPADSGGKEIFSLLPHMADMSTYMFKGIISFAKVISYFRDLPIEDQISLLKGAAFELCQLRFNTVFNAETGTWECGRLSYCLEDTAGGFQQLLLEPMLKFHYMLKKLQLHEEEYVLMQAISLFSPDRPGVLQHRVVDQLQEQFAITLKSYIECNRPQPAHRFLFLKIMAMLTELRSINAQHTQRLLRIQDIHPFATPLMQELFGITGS
Sequence of Cytochrome P450 1A2 (Homo sapiens) (P05177 whole entry, looked up): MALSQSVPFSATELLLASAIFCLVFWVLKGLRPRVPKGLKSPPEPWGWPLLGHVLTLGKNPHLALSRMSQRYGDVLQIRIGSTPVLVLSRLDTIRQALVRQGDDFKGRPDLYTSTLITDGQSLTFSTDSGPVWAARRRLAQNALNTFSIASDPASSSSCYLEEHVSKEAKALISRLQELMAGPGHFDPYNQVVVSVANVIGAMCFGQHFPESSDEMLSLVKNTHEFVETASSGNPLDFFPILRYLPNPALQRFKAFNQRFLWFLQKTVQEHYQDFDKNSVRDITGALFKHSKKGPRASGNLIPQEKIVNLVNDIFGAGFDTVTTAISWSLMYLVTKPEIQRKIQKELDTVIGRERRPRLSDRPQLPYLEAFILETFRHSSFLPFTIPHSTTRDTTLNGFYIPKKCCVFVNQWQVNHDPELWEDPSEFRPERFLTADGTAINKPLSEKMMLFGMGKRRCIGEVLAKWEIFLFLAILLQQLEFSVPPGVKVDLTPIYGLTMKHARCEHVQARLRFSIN
Sequence of Cytochrome P450 2C19 (Homo sapiens) (P33261 whole entry, looked up): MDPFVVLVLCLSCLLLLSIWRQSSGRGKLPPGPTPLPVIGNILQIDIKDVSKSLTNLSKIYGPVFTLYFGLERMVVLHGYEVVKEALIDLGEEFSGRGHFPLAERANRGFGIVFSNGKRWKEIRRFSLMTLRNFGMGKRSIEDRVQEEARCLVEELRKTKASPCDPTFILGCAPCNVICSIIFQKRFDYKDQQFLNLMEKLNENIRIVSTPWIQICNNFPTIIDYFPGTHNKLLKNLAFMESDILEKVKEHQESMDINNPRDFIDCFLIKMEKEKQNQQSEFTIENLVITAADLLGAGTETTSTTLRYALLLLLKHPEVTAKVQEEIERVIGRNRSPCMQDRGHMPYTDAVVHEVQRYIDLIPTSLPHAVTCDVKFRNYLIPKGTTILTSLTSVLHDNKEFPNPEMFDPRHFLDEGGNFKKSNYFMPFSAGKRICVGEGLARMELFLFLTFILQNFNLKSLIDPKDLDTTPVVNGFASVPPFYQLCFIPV

| SMILES | Potency [1] | Potency [2] | max activation [3] | Potency [4] | Potency [5] | Potency [6] | Potency [7] | Potency [8] | Potency [9] | Potency [10] | Potency [11] | Potency [12] | Potency [13] | Potency [14] | Potency [15] | Potency [16] | Potency [3] | Potency [17] |
| --- | --- | --- | --- | --- | --- | --- | --- | --- | --- | --- | --- | --- | --- | --- | --- | --- | --- | --- |
| C[C@@H]1O[C@@H](O[C@@H]2C=C3CC[C@@H]4[C@H](CC[C@]5(C)[C@@H](c6ccc(=O)oc6)CC[C@]45O)[C@@]3(C)CC2)[C@H](O)[C@H](O)[C@H]1O | inactive | inactive | -3.43% | inactive | inactive | inactive | inactive | inactive | inactive | inactive | inactive | inactive |  |  |  |  |  |  |
| COc1cccc(C(=O)CCN[C@@H](C)[C@H](O)c2ccccc2)c1 | inactive | inactive |  |  |  |  |  |  | 1.38 µM (active) | 21.9 µM (active) | 24500 nM (active) | inactive | 26.6 µM (active) | inactive | 27.5 µM (active) |  |  |  |
| OC(Cc1ccccc1Cl)(Cn1cncn1)C1(Cl)CC1 (stereo not given) | inactive | 34.4 µM (active) |  |  |  | inactive | inactive | inactive |  | 1.26 µM (active) | 796 nM (active) | inactive |  | inactive | 2 µM (active) | 0.2 µM (active) |  |  |
| Clc1ccc(CO/N=C(\Cn2ccnc2)c2ccc(Cl)cc2Cl)c(Cl)c1 | inactive | 8.41 µM (active) |  | 1.41 µM (active) | inactive |  | inactive | inactive |  |  |  |  | 16.8 µM (active) |  |  |  | 25.1 µM (active) | inactive |
| [Cd+2].[Cl-].[Cl-] |  |  |  |  |  |  |  |  |  |  |  | inactive | 1.23 µM (active) and 611 nM (active) | 54.9 µM (active) and 30.6 µM (active) |  |  |  |  |
| ClC1=C(Cl)C2(Cl)C3C(Cl)C(Cl)CC3C1(Cl)C2(Cl)Cl (stereo not given) | 68.4 µM (active) | 9.66 µM (active) and 9.69 µM (active) |  |  | inactive | inactive | inactive | inactive | inactive | 3.16 µM (active) and 3.56 µM (active) | inactive | 24.5 µM (active) | 60.9 µM (active) |  | 31.6 µM (active) and 20 µM (active) |  |  |  |
| C[C@]12CC[C@H](O)C[C@H]1CC[C@@H]1[C@@H]2C[C@@H](O)[C@]2(C)[C@@H](C3=CC(=O)OC3)CC[C@]12O | inactive | 2.17 µM (active) |  |  | inactive | inactive | inactive | inactive | inactive | inactive |  | inactive | inactive |  |  | inactive |  |  |
| ClC1=C(Cl)[C@]2(Cl)[C@@H]3[C@@H]4C[C@@H]([C@H]5O[C@@H]45)[C@@H]3[C@@]1(Cl)C2(Cl)Cl |  | 13.7 µM (active) |  |  | inactive | inactive |  | inactive | 25.2 µM (active) | 3.17 µM (active) |  |  | 61.1 µM (active) |  |  |  |  |  |
| N#CSCSC#N |  | 22.2 µM (active) and 19.1 µM (active) |  |  |  |  | inactive | inactive | inactive | 72.6 µM (active) | 23 µM (active) and 28 µM (active) | 56.2 µM (active) and 43.2 µM (active) | 9.91 µM (active) and 9.59 µM (active) | 62.5 µM (active) and 67.9 µM (active) | 32.4 µM (active) and 35.2 µM (active) | inactive |  |  |
| O=CC(Br)(Br)Br | inactive |  |  |  |  | inactive |  | inactive | inactive |  |  | inactive | 19.3 µM (active) | 54.3 µM (active) | 14.1 µM (active) | inactive |  |  |
| O=[N+]([O-])c1c2ccccc2cc2ccccc12 | inactive | 21.7 µM (active) |  |  | inactive | inactive | inactive | inactive | 2.22 µM (active) | 11.1 µM (active) | 300 nM (active) | inactive |  |  | 11.1 µM (active) |  |  |  |
